Data taken from PubChem BioAssay (NCATS).
Inconclusive results are not listed. The source made the active and inactive calls. Calls come from the whole dose curve; as a rule, active = well fitted curve in the direction sought with a large enough effect; inconclusive = small, poorly fitted or top-dose-only effect, or another doubt; inactive = no such curve, though single readings can be large; an effect the other way counts as inactive or inconclusive.

How the values were obtained:
[1] = Cellular Toxicity (caspase-3) NIH 3T3 (AID 666);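 note: caspase signal read after 16 h compound exposure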
Outline: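 Caspase-Glo 3/7 luminescence reported caspase activation in 1000 NIH 3T3 cells/well after 16 h compound exposure at 37 C. DMSO set basal and 100 uM tamoxifen set 100% stimulation; concentration-response modeled with the Hill equation for AC50.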

[2] = Cellular Toxicity (caspase-3) Renal Proximal Tubule (AID 667);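 note: cells exposed to compound for 16 hours at 37 °C before detection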
Outline: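 Primary rat proximal tubule cells, 1000/well, 5 h plating at 37 °C, then compound 16 h at 37 °C. Caspase-Glo 3/7 reagent, 1 h RT, luminescence. Normalized to DMSO (basal) and 10 uM staurosporine (100%); Hill-fit AC50.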

[3] = target: Cytochrome P450 3A4 (Homo sapiens) (UniProt P08684); assay: qHTS Assay for Inhibitors and Substrates of Cytochrome P450 3A4 (AID 884); note: series mostly up to about 57 µM; nearly all actives have a fitted effect of over 50% in size
Outline: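 Luminescent readout of luciferin produced by CYP3A4 (20 nM) dealkylation of Luciferin-PPXE, 25 uM (its KM). NADPH-driven reaction ran 60 min at RT after 10 min compound preincubation; data scaled to 57 uM ketoconazole as 100% inhibition.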

[4] = Cell Viability - LYMP2-001 (AID 921); note: series mostly up to about 92 µM; nearly all actives have a fitted effect of over 70% in size
Outline: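 Human lymphoblastoid cells (Coriell), 2500 per well, were preincubated 5 hr at 37 C, then exposed to compounds in complete medium for 24 hr at 37 C. Cellular ATP was read by CellTiter-Glo luminescence; AC50 from Hill fits of concentration-response data.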

[5] = MultiTox-Fluor Cytotoxicity Assay - LYMP1-001 - Dead Cells (AID 946)
Outline: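 LYMP1-001 lymphoblastoid cells (2500/well) treated 16 h at 37 C. Dead-cell protease cleavage of bis-AAF-R110 read at Ex/Em 485/520. Normalized to DMSO and 15 uM tetraoctylammonium bromide; AC50 from Hill fits.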

[6] = MultiTox-Fluor Cytotoxicity Assay - LYMP1-001 - Live Cells (AID 947)
[7] = Cell Viability - LYMP1-002 - Assay at 16 hr (AID 948)
Outline: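 Human lymphoblastoid cells (LYMP1-002), 2500/well, were preincubated 5 hr at 37 C, then exposed to compounds for 16 hr at 37 C in complete medium. Cellular ATP was read by CellTiter-Glo luminescence after 30 min at room temperature; AC50 from Hill fits.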

[8] = MultiTox-Fluor Cytotoxicity Assay - LYMP1-002 - Live Cells (AID 955)
Outline: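 After 16 h compound exposure at 37 C, live LYMP1-002 lymphoblastoid cells (2500/well) were quantified by cleavage of cell-permeant GF-AFC substrate, read at 405/510 nm after 60 min. Concentration-response fitted with Hill equation for AC50.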

[9] = MultiTox-Fluor Cytotoxicity Assay - LYMP1-002 - Dead Cells (AID 960); note: nearly all actives have a fitted effect of over 60% in size
Outline: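 Dead-cell fluorescence (Ex/Em 485/520) after 16 h compound exposure at 37 C of LYMP1-002 lymphoblastoid cells in complete medium; AC50 by Hill equation, with data scaled between DMSO and 15 uM tetraoctylammonium bromide.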

[10] = MultiTox-Fluor Cytotoxicity Assay - LYMP1-003 - Dead Cells (AID 961); note: nearly all actives have a fitted effect of over 70% in size
Outline: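 LYMP1-003 human lymphoblastoid cells (2500/well) exposed to compound 16 h at 37 C in complete medium; dead-cell protease read with bis-AAF-R110 fluorescence (Ex/Em 485/520) after 60 min at room temperature. Normalized to DMSO and 15 uM tetraoctylammonium bromide; AC50 from Hill fit.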

[11] = MultiTox-Fluor Cytotoxicity Assay - LYMP1-003 - Live Cells (AID 962);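 note: cytotoxic hits lower the live-cell protease signal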
Outline: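 Live-cell protease activity (GF-AFC substrate, 405/510 nm, 60 min at room temperature) after 16 h, 37 C compound exposure of human lymphoblastoid LYMP1-003 cells; concentration-response fitted to the Hill equation for AC50.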

[12] = Cell Viability - LYMP1-003 - Assay at 24 hr (AID 963)
Outline: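 Concentration-response qHTS: ATP loss measured by CellTiter-Glo luminescence after 24 h compound exposure at 37 C. Cells were LYMP1-003 human lymphoblastoid, 2500 per well. AC50 derived via standard Hill equation modeling.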

[13] = Cell Viability - LYMP1-003 - Assay at 40 hr (AID 964); note: series mostly up to about 92 µM; nearly all actives have a fitted effect of over 60% in size
Outline: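 Viability is taken as cellular ATP, read by CellTiter-Glo luminescence after 40 h of compound exposure at 37 C. Cells: human lymphoblastoid line LYMP1-003 at 2500/well; AC50 values derived by Hill-equation fitting of concentration-response data.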

[14] = Cell Viability - LYMP2-003 (AID 965);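 note: cells exposed to compounds for 24 h before reading; nearly all actives have a fitted effect of over 50% in size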
Outline: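 Human lymphoblastoid cells (2500/well) were pre-incubated 5 hr at 37 C, then exposed to compounds over a concentration range for 24 hr at 37 C. Intracellular ATP was read by CellTiter-Glo luminescence; AC50 came from Hill-equation fits.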

[15] = Cell Viability - LYMP2-004 (AID 966); note: nearly all actives have a fitted effect of over 65% in size
Outline: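 AC50 values come from Hill modelling of concentration-dependent loss of intracellular ATP, measured by CellTiter-Glo luminescence. Human LYMP2-004 lymphoblastoid cells (2500/well) were exposed to compound for 24 h at 37 C.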

[16] = Cell Viability - LYMP2-005 (AID 967); note: series mostly up to about 92 µM
Outline: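 CellTiter-Glo luminescence (cellular ATP) read-out; LYMP2-005 lymphoblastoid cells, 2500/well, 5 h pre-incubation, then 24 h compound exposure at 37 C in complete medium. Tetraoctylammonium bromide positive control; AC50 by standard Hill fit.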

[17] = Cell Viability - LYMP2-009 (AID 968); note: series mostly up to about 92 µM; nearly all actives have a fitted effect of over 55% in size
[18] = Cell Viability - LYMP2-011 (AID 969); note: nearly all actives have a fitted effect of over 60% in size
Outline: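 Cytotoxicity qHTS with ATP content as read-out: lymphoblastoid cells (2500/well) exposed to compound for 24 h at 37 C, then luciferase luminescence measured. Concentration-response data fitted with the standard Hill equation to give AC50.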

[19] = Cell Viability - LYMP2-013 (AID 970); note: series mostly up to about 92 µM; nearly all actives have a fitted effect of over 55% in size
Outline: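 qHTS cytotoxicity: ATP-dependent luminescence (CellTiter-Glo, 30 min room temperature) read after 24 h compound exposure at 37 C of 2500 LYMP2-013 lymphoblastoid cells per well. Concentration-response fitted with Hill equation to give AC50.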

[20] = Cell Viability - LYMP2-015 (AID 971); note: nearly all actives have a fitted effect of over 55% in size
Outline: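 Cytotoxicity readout: decrease in intracellular ATP (CellTiter-Glo luminescence) in 2500 LYMP2-015 lymphoblastoid cells/well after 24 h compound exposure at 37 C. Concentration-response data fitted with the standard Hill equation to give AC50.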

[21] = Cell Viability - LYMP2-017 (AID 972); note: series mostly up to about 92 µM; nearly all actives have a fitted effect of over 55% in size
Outline: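 CellTiter-Glo luminescence (cellular ATP, 30 min RT) measured cytotoxicity after 24 hr compound treatment at 37 C. Cells were a human lymphoblastoid line, LYMP2-017, plated at 2500/well and incubated 5 hr first; concentration-response fitted with Hill equation for AC50.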

[22] = Cell Viability - LYMP2-021 (AID 974); note: nearly all actives have a fitted effect of over 55% in size
Outline: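 AC50 values come from Hill-equation fits to CellTiter-Glo luminescence (ATP content), read after 24 hour compound exposure at 37 C of 2500 LYMP2-021 lymphoblastoid cells/well; tetraoctylammonium bromide as positive control.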

Measured: Potency

Chain of Cytochrome P450 3A4 (Homo sapiens) (P08684 whole entry, looked up): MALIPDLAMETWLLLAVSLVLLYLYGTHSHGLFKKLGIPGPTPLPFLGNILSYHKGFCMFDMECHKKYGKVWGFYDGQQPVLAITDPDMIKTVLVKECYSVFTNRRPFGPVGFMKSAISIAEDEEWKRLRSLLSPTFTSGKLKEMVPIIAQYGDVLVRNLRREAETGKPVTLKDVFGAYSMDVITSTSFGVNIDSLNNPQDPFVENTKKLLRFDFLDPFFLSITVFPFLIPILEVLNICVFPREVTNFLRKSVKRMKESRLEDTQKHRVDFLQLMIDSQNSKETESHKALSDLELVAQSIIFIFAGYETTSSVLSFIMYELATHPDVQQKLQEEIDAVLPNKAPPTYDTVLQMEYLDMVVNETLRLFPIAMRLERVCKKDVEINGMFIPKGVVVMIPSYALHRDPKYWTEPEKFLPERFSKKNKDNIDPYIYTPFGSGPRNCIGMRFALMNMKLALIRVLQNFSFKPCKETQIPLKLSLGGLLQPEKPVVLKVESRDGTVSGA

O=C(/C=C/c1ccc(O)c(O)c1)O[C@@H](C(=O)O)[C@@H](OC(=O)/C=C/c1ccc(O)c(O)c1)C(=O)O
inactive: [1] | [2] | [3] | [4] | [5] | [6] | [7] | [8] | [9] | [10] | [11] | [12] | [13] | [14] | [15] | [16] | [17] | [18] | [19] | [20] | [21] | [22]
